Results taken from PubChem BioAssay (Tox21).
Inconclusive results are not listed. Calls of active or inactive are those of the source. Unless noted, the call rests on the fitted dose curve; in most records, active means well fitted curve in the direction sought with a large enough effect in the repeat runs; inconclusive means weak or mixed curves; inactive means no such curve, though single readings can be large; an effect the other way counts as inactive or inconclusive.

How the values were obtained:
[1] = target: Aryl hydrocarbon receptor (Homo sapiens) (UniProt P35869); assay: qHTS assay to identify small molecule that activate the aryl hydrocarbon receptor (AhR) signaling pathway (AID 743085);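 further: HG2L7.5c1 human HepG2 liver cells with stably integrated DRE-driven firefly reporter; series mostly up to about 70 µM; nearly all actives have a fitted effect of over 15% in size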
Procedure, shortened: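 Luminescence read-out: ONE-Glo reagent, 30 min at room temperature, in HG2L7.5c1 HepG2 reporter cells treated 24 h at 37C. Viability was measured beforehand by CellTiter-Fluor fluorescence after 30 min at 37C.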

[2] = qHTS assay to identify small molecule that activate the aryl hydrocarbon receptor (AhR) signaling pathway - cell viability counter screen (AID 743086);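 further: HepG2 liver cells carrying the AhR DRE luciferase reporter; series mostly up to about 70 µM; nearly all actives have a fitted effect of over 45% in size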
Procedure, shortened: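 HepG2-AhR-luc (HG2L7.5c1) cells, 4000/well, were preincubated 5 h at 37C, exposed to compound in qHTS format for 24 hr at 37C, then given CellTiter-Fluor for 30 min; viability was read as fluorescence in the reporter wells.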

[3] = target: Peroxisome proliferator-activated receptor gamma (Homo sapiens) (UniProt P37231); assay: qHTS assay to identify small molecule antagonists of the peroxisome proliferator-activated receptor gamma (PPARg) signaling pathway (AID 743191; calls by dose curve; further: series mostly up to about 63 µM; nearly all actives have a fitted effect of over 30% in size)
Procedure, shortened: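 GeneBLAzer PPARg UAS-bla HEK293H cells carrying a UAS-driven beta-lactamase reporter were plated at 3000 cells/well, preincubated 5 h at 37C, then given compound for 17 h at 37C; LiveBLAzer B/G FRET substrate was read after 1 h at room temperature.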

[4] = qHTS assay to identify small molecule antagonists of the peroxisome proliferator-activated receptor gamma (PPARg) signaling pathway - cell viability counter screen (AID 743194); further: nearly all actives have a fitted effect of over 55% in size
Procedure, shortened: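 PPARg-UAS-bla HEK293H cells were plated, rested 5 h at 37 C, then treated with compounds plus rosiglitazone (50 nM final) for 17 h at 37 C; viability was then read by CellTiter-Glo luminescence after 30 min at room temperature.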

[5] = qHTS assay for small molecule agonists of the antioxidant response element (ARE) signaling pathway (AID 743202; active means well fitted activation curve with a large enough effect in the signal ratio in the repeat runs, not every such curve was filed as active; the % refers to the signal ratio)
Procedure, shortened: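 Read-out: LiveBLAzer B/G FRET substrate fluorescence after 2 h at room temperature, following 16 h compound treatment at 37 C of HepG2 cells carrying an ARE-driven beta-lactamase reporter.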

[6] = qHTS assay for small molecule agonists of the antioxidant response element (ARE) signaling pathway - cell viability counter screen (AID 743203; calls by dose curve; further: nearly all actives have a fitted effect of over 55% in size)
Procedure, shortened: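 HepG2 cells carrying ARE-driven beta-lactamase; 2,000 cells/well; 5 hrs plating; compound pinned from DMSO; 16 hrs 37C/5% CO2; CellTiter-Glo added; 30 min RT; luminescence.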

[7] = qHTS assay for small molecule activators of the heat shock response signaling pathway - cell viability counter screen (AID 743209); further: nearly all actives have a fitted effect of over 50% in size
Procedure, shortened: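 Luminescence from CellTiter-Glo, added after the beta-lactamase FRET read, gave the viability signal. Cells were HSE-bla HeLa treated with DMSO-dissolved compounds for 5 h at 37 C following overnight plating.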

[8] = qHTS assay for small molecule activators of the heat shock response signaling pathway (AID 743210; active means well fitted activation curve with a large enough effect in the signal ratio in the repeat runs, with a control signal flat, not every such curve was filed as active; the % refers to the signal ratio; further: series mostly up to about 63 µM)
Procedure, shortened: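 HSE-bla HeLa cells (beta-lactamase reporter under heat shock response elements) were exposed to compounds for 5 h at 37 C, then loaded with LiveBLAzer B/G FRET substrate for 2.5 h at room temperature before fluorescence reading.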

[9] = qHTS assay to identify small molecule agonists of the peroxisome proliferator-activated receptor delta (PPARd) signaling pathway - cell viability counter screen (AID 743211); further: nearly all actives have a fitted effect of over 55% in size
Procedure, shortened: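 Read-out: CellTiter-Glo luminescence, 30 min RT, measured in the same wells as the beta-lactamase reporter. Cells: GeneBLAzer PPAR delta UAS-bla HEK293H, 3000 cells/well, compound exposure 17 h at 37C.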

[10] = target: Peroxisome proliferator-activated receptor delta (Homo sapiens) (UniProt Q03181); assay: qHTS assay to identify small molecule agonists of the peroxisome proliferator-activated receptor delta (PPARd) signaling pathway (AID 743212; calls by dose curve)
Procedure, shortened: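 GeneBLAzer PPARd UAS-bla HEK293H cells (beta-lactamase reporter under UAS control), plated and rested 5 h at 37 C, then exposed to compounds in DMSO at 37 C; LiveBLAzer B/G FRET substrate added, 2 h room temperature, fluorescence read.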

[11] = qHTS assay to identify small molecule antagonists of the peroxisome proliferator-activated receptor delta (PPARd) signaling pathway - cell viability counter screen (AID 743213); further: nearly all actives have a fitted effect of over 50% in size
Procedure, shortened: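 Cytotoxicity counter screen: CellTiter-Glo luminescence read 30 min after addition, in the same wells as the reporter assay. There, PPARd UAS-bla HEK293H cells (3000/well) were treated 17 h at 37 C with compound and 300 nM L165041.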

[12] = target: Peroxisome proliferator-activated receptor delta (Homo sapiens) (UniProt Q03181); assay: qHTS assay to identify small molecule antagonists of the peroxisome proliferator-activated receptor delta (PPARd) signaling pathway (AID 743215; active means well fitted inhibition curve with a large enough effect in the signal ratio in the repeat runs, not every such curve was filed as active; the % refers to the signal ratio;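 further: cells stimulated with agonist L165041 at 300 nM final during compound exposure; series mostly up to about 62 µM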)
Procedure, shortened: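 Read-out is beta-lactamase FRET fluorescence, measured 2 h after substrate addition at room temperature. Beforehand, UAS-bla HEK293H cells carrying the PPARd reporter were exposed to compounds with L165041 at 300 nM final for 17 h at 37 C.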

[13] = qHTS assay to identify small molecule agonists of the farnesoid-X-receptor (FXR) signaling pathway - cell viability counter screen (AID 743218); further: nearly all actives have a fitted effect of over 45% in size
Procedure, shortened: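 HEK 293T FXR-bla cells; 5 h pre-incubation, 16 h compound exposure at 37 C; LiveBLAzer substrate 2 h RT, then CellTiter-Glo 30 min RT, luminescence.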

[14] = qHTS assay to identify small molecule antagonists of the farnesoid-X-receptor (FXR) signaling pathway - cell viability counter screen (AID 743221; active means well fitted cell-killing curve with a large enough effect in the repeat runs, not every such curve was filed as active; further: nearly all actives have a fitted effect of over 50% in size)
Procedure, shortened: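 HEK 293T FXR-bla cells, 5 h pre-incubation; compound + CDCA 50 uM final, 16 h, 37 C; beta-lactamase FRET read first, then CellTiter-Glo luminescence, 30 min RT.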

[15] = target: Vitamin D3 receptor (Homo sapiens) (UniProt P11473); assay: qHTS assay to identify small molecule agonists of the vitamin D receptor (VDR) signaling pathway (AID 743222; calls by dose curve)
Procedure, shortened: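 VDR-bla cells, 2,000/well; 4 h preincubation 37C; cpd (DMSO) 16 h; LiveBLAzer B/G substrate 2 h RT; fluorescence intensity read.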

[16] = qHTS assay to identify small molecule agonists of the vitamin D receptor (VDR) signaling pathway - cell viability counter screen (AID 743224); further: series mostly up to about 63 µM; nearly all actives have a fitted effect of over 50% in size
Procedure, shortened: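 Luminescence from CellTiter-Glo, read after 30 min at room temperature, reports viability of VDR-bla cells treated with compounds for 16 h at 37C in the wells used for the beta-lactamase FRET read.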

[17] = target: Peroxisome proliferator-activated receptor gamma (Homo sapiens) (UniProt P37231); assay: qHTS assay to identify small molecule agonists of the peroxisome proliferator-activated receptor gamma (PPARg) signaling pathway (AID 743094; active means well fitted activation curve with a large enough effect in the signal ratio in the repeat runs, not every such curve was filed as active; the % refers to the signal ratio)
Procedure, shortened: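 Beta-lactamase FRET fluorescence was the read-out after a 1 h room-temperature substrate step, following 17 h compound treatment at 37C of HEK293H cells expressing a UAS-driven bla reporter responsive to PPARg.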

[18] = target: Bile acid receptor (Homo sapiens) (UniProt Q96RI1); assay: qHTS assay to identify small molecule agonists of the farnesoid-X-receptor (FXR) signaling pathway (AID 743220; active means well fitted activation curve with a large enough effect in the signal ratio in the repeat runs, not every such curve was filed as active; the % refers to the signal ratio)
Procedure, shortened: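 Beta-lactamase reporter under UAS control in GeneBLAzer FXR HEK 293T cells (5000/well) measured with LiveBLAzer FRET substrate after 2 h at room temperature. Compound exposure lasted 16 h at 37C.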

[19] = target: Vitamin D3 receptor (Homo sapiens) (UniProt P11473); assay: qHTS assay to identify small molecule antagonists of the vitamin D receptor (VDR) signaling pathway (AID 743223; active means well fitted inhibition curve with a large enough effect in the signal ratio in the repeat runs, not every such curve was filed as active; the % refers to the signal ratio)
Procedure, shortened: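 Beta-lactamase reporter read-out: FRET substrate fluorescence after 2 h at room temperature, following 16 h exposure of VDR-bla cells to test compound plus 3 nM (final) 1alpha,25-dihydroxyvitamin D3 agonist at 37C.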

[20] = target: Bile acid receptor (Homo sapiens) (UniProt Q96RI1); assay: qHTS assay to identify small molecule antagonists of the farnesoid-X-receptor (FXR) signaling pathway (AID 743217; active means well fitted inhibition curve with a large enough effect in the signal ratio in the repeat runs, not every such curve was filed as active; the % refers to the signal ratio)
Procedure, shortened: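 HEK 293T FXR-UAS-bla, 5000 cells/well; compound + CDCA 50 uM final; 16 h, 37 °C; B/G FRET substrate 2 h RT; fluorescence.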

Measured: Potency

Sequence of Vitamin D3 receptor (Homo sapiens) (P11473 whole entry, looked up): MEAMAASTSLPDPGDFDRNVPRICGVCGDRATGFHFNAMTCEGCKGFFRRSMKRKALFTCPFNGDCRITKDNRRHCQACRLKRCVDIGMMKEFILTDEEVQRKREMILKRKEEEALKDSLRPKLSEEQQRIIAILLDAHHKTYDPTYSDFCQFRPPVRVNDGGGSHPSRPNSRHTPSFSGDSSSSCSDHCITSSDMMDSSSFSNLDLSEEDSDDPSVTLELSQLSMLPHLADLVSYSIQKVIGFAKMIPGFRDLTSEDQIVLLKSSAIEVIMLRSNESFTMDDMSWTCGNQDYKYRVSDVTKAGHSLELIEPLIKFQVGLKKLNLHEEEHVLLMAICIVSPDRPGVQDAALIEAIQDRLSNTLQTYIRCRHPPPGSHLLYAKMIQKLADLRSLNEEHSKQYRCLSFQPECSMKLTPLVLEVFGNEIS
Sequence of Aryl hydrocarbon receptor (Homo sapiens) (P35869 whole entry, looked up): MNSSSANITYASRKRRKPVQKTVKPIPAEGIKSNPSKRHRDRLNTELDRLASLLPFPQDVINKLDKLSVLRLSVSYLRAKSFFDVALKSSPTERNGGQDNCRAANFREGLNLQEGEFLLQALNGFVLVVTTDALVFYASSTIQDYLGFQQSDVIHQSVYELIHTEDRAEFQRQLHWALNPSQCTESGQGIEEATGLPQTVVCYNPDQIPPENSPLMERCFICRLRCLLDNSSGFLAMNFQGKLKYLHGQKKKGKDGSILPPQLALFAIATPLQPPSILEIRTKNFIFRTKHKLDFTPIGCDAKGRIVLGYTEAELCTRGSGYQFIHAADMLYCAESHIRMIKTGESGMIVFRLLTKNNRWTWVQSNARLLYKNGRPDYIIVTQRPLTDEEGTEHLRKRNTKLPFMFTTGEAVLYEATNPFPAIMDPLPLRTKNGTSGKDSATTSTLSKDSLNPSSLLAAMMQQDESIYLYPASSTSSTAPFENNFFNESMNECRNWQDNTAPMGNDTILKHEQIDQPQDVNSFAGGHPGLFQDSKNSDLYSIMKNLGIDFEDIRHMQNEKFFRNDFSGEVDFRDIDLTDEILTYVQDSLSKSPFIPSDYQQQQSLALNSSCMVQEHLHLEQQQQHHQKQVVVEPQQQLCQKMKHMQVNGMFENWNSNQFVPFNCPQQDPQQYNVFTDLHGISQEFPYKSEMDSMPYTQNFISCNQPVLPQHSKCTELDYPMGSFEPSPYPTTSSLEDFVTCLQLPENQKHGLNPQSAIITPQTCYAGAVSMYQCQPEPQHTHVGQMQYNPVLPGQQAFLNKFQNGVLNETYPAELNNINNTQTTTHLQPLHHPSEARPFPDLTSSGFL
Sequence of Bile acid receptor (Homo sapiens) (Q96RI1 whole entry, looked up): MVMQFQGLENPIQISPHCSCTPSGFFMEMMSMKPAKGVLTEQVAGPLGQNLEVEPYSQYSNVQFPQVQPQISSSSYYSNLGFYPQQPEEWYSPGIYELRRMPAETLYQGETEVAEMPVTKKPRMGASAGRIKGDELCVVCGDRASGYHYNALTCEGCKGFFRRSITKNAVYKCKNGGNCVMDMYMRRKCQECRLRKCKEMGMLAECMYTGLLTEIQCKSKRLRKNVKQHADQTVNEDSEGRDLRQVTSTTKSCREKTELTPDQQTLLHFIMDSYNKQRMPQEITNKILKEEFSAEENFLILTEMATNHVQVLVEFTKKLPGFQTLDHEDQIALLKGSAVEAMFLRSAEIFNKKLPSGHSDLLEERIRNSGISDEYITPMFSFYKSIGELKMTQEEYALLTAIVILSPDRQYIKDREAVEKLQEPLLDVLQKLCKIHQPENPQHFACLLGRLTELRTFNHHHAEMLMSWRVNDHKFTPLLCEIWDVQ
Sequence of Peroxisome proliferator-activated receptor gamma (Homo sapiens) (P37231 whole entry, looked up): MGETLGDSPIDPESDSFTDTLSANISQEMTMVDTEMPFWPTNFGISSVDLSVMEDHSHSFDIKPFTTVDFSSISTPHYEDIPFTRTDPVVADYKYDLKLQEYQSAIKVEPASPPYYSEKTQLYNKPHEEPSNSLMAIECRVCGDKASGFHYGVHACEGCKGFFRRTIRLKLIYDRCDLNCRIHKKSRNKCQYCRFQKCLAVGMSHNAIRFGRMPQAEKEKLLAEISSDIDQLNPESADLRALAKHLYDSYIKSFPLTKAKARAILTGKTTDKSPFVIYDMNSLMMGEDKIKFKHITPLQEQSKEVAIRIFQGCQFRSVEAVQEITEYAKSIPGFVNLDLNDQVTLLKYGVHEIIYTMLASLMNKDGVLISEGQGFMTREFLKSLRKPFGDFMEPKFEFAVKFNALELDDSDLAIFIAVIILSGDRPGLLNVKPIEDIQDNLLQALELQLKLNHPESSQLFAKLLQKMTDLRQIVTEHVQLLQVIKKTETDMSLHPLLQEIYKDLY
Sequence of Peroxisome proliferator-activated receptor delta (Homo sapiens) (Q03181 whole entry, looked up): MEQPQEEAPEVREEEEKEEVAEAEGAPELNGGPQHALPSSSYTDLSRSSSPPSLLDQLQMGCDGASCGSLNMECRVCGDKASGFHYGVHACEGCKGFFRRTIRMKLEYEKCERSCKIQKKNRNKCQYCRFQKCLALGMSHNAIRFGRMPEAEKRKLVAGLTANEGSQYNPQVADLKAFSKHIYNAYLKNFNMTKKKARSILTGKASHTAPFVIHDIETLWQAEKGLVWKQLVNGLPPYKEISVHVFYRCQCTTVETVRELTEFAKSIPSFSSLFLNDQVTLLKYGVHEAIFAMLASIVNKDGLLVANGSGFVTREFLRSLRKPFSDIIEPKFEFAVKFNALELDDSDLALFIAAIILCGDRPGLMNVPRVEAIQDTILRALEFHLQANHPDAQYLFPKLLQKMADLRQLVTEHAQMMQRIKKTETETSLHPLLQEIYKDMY

CC(C)CCCCCCN
inactive: [1] | [2] | [3] | [4] | [5] | [6] | [7] | [8] | [9] | [10] | [11] | [12] | [13] | [14] | [15] | [16]

CN1[C@@H]2CC[C@H]1CC(NC(=O)n1c(=O)[nH]c3ccccc31)C2 (stereo partly specified)
inactive: [1] | [2] | [17] | [6] | [7] | [8] | [9] | [10] | [11] | [12] | [13] | [18] | [14] | [15] | [19] | [16]

CCCCC1CCCCC(=O)O1 (stereo unspecified)
inactive: [1] | [2] | [3] | [4] | [6] | [7] | [11] | [12] | [13] | [14] | [15] | [19] | [16]

COc1ccc(NC(C)=O)cc1
inactive: [1] | [2] | [17] | [5] | [6] | [7] | [8] | [9] | [10] | [11] | [13] | [14] | [15] | [19] | [16]

C[N+](C)(C)CC[N+]1(C)Cc2c(Cl)c(Cl)c(Cl)c(Cl)c2C1
inactive: [1] | [2] | [3] | [4] | [6] | [7] | [8] | [9] | [10] | [11] | [12] | [13] | [14] | [15] | [19] | [16]

CC(C)c1cccc(C(C)C)c1N
inactive: [1] | [2] | [17] | [5] | [6] | [7] | [8] | [9] | [10] | [11] | [12] | [13] | [14] | [15] | [19] | [16]

CC(C)CCOC(=O)CC(C)C
inactive: [1] | [2] | [3] | [4] | [5] | [6] | [8] | [9] | [10] | [11] | [12] | [20] | [13] | [18] | [14] | [15]

CCCCNc1ccccc1
inactive: [1] | [2] | [3] | [4] | [5] | [6] | [7] | [8] | [9] | [10] | [11] | [20] | [13] | [18] | [14] | [15] | [19] | [16]
